Shown are actives, neighbours in structure and some others; about 27% of the full set was active somewhere.
sEH act: soluble epoxide hydrolase activators, primary screen, biochemical, human sEH. activation, % at 2 µM. Bifunctional epoxide hydrolase 2 (Homo sapiens), P34913. purified human sEH enzymatic activity, activator screen. 91,000 tested, 0.04% active. AID 717, 2007; in the data active = activation above about 37%
CYP2C9 act: human CYP2C9 activators, primary screen, biochemical, luminescence. activation factor at 5 µM. 96,000 tested, 1.4% active. AID 1024, 2008. recombinant CYP2C9, luciferin-H conversion; active compounds read high; factor 1 = untreated enzyme, 0 = blocked. Cytochrome P450 2C9 (Homo sapiens), P11712;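 active = activation factor of 2 or more for CYP2C9 at a 5 µM dose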;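 note: 0 = sulfaphenazole-blocked wells and 1 = vehicle-only wells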
CYP2C9 inhib: blockers of cytochrome P450 2C9 activity – biochemical, luminescence, ADME assay, primary screen | 96,000 tested, 20% active | inhibition, % at 5 µM | CYP2C9 Supersomes, luciferin-H conversion;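 active = blocking of liver enzyme CYP2C9 beyond about 50% at 5 µM, limit read from the data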
sEH inhibitor: soluble epoxide hydrolase inhibitors, primary screen, biochemical, human sEH. Bifunctional epoxide hydrolase 2 (Homo sapiens), P34913. recombinant human sEH enzymatic activity assay. inhibition, % at 2 µM. 91,000 tested, 0.34% active. AID 707, 2007; in the data active = inhibition above about 80%
CYP2C19 inh: blockers of cytochrome P450 2C19 activity – biochemical, luminescence, ADME assay, primary screen; P33261; CYP2C19 Supersomes, luciferin-H EGE luminescence, 30 min; inhibition, % at 5 µM; 96,000 tested, 21% active; AID 778, 2007;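 active = CYP2C19 inhibition above a set limit at 5 µM in the primary screen, cut at about 50% in these data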;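 note: plate controls were negative control wells for no effect and 2.5 mM tranylcypromine positive control for full effect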
Target sequence (P33261 whole entry, looked up): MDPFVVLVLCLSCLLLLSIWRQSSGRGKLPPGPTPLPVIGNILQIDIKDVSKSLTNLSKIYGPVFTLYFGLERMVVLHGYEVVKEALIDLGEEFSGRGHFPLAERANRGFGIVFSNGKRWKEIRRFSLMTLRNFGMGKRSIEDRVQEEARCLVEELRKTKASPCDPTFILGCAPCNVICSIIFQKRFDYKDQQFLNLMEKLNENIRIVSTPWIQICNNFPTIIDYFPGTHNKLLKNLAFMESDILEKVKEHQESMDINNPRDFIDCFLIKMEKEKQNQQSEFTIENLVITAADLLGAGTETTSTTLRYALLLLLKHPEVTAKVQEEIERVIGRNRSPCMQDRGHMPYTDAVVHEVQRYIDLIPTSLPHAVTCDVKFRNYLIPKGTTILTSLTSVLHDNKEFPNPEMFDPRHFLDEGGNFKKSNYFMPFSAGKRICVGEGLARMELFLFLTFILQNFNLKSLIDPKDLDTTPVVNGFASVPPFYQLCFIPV
CYP2C19 act: human CYP2C19 activators, primary screen, biochemical, luminescence; Cytochrome P450 2C19 (Homo sapiens), P33261; recombinant CYP2C19, luciferin-H EGE luminescence; active compounds read high; 0 = fully inhibited enzyme, 1 = untreated enzyme; activation factor at 5 µM; 96,000 tested, under 10 active; AID 1025, 2008;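 active = activation factor of at least 2 at 5 µM in the primary screen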;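 note: 0 = wells with 2.5 mM tranylcypromine and 1 = vehicle-only wells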
The depositor's hits bear a star; . = no result given.

SMILES | sEH act | CYP2C9 act | CYP2C9 inhib | sEH inhibitor | CYP2C19 inh | CYP2C19 act
Cc1nc(NC(=O)COC(=O)C(NC(=O)c2ccco2)C(C)C)c(Cl)cc1Cl (stereo not drawn) | -6 | 0.8 | 24 | 8 | 95* | 0.1
CCC(C)NC(=O)c1ccc(CS(=O)(=O)c2ccc(OC)cc2)o1 (stereo not drawn) | 16 | 0.9 | 9 | -14 | -11 | 1.1
Cc1ccc2cc(C)c3nnc(SCC(=O)Nc4nc5c(s4)CCCC5)n3c2c1C | -2 | 0.5 | 50* | 4 | 40 | 0.6
CC12CCC(C(=O)N3CCN(C(=O)C45CCC(C)(C(=O)O4)C5(C)C)CC3)(OC1=O)C2(C)C | 0 | . | . | 2 | . | .
Cc1ccc(C(C)C)c(OCCCN2CC(C)OC(C)C2)c1 (stereo not drawn) | -8 | 1.2 | -17 | 11 | 76* | 0.2
O=C1CN(C(=O)COC(=O)c2ccccc2NCc2ccco2)c2ccccc2N1 | 9 | 0.6 | 40 | -10 | 56* | 0.4
COc1ccccc1OCCc1nnc(N)s1 | -1 | 1.4 | -44 | 1 | -33 | 1.3
COc1ccc(NC(=O)N2c3ccccc3CC2C)cc1OC (stereo not drawn) | -36 | 0.3 | 66* | 38 | 44 | 0.6
COC(=O)c1cccc(NS(=O)(=O)c2ccc(NC(C)=O)cc2)c1C | 2 | 1.4 | -36 | 0 | 38 | 0.6
Cc1ccc(OCCn2c(C)c(/C=N/n3cnnc3)c3ccccc32)cc1 | -9 | 0.1 | 89* | 10 | 86* | 0.1
CC(C)(C)C(=O)NCCn1ccc2ccccc21 | . | 0.6 | 42 | . | 97* | 0
CC(=O)Nc1ccc(SC(C)C(=O)NC(N)=O)cc1 (stereo not drawn) | 4 | 0.8 | 18 | -1 | -16 | 1.2
Cc1ccc(C(=O)CSc2nc(C)cc(=O)[nH]2)cc1 | 4 | 0.7 | 32 | -2 | 12 | 0.9
CCN(CC(=O)NCc1cccs1)c1ccc(S(=O)(=O)N2CCOCC2)cn1 | . | 0.4 | 57* | . | -5 | 1
C(=N\n1cnnc1)/c1ccccn1 | . | 1.1 | -5 | . | -16 | 1.2
CCCCSc1nnc(NC(=O)CCc2ccccc2)s1 | -7 | 0.4 | 56* | 8 | 21 | 0.8
O=C(NCC(=O)N(CC1CCCO1)C(C(=O)NC1CCCC1)c1cccnc1)c1ccco1 (stereo not drawn) | 0 | 1.1 | -6 | 2 | -8 | 1.1
COc1ccccc1C(=O)Nc1ccccc1N1CCN(S(C)(=O)=O)CC1 | -3 | 0.3 | 74* | 6 | 69* | 0.3
CC(=O)Nc1sc(C)c(C)c1C(=O)OC1CCOC1=O (stereo not drawn) | . | 0.2 | 77* | . | 55* | 0.4
Cc1c(C(=O)NCC2COc3ccccc3O2)oc2ccc(S(=O)(=O)N3CCOCC3)cc12 (stereo not drawn) | 2 | 0.4 | 56* | -2 | 18 | 0.8
CCn1ccnc1C(O)c1cccc(OC)c1OC (stereo not drawn) | 15 | 1.2 | -15 | -16 | 1 | 1
O=C(CSc1nnc(-c2ccccc2Cl)o1)Nc1ccc2c(c1)OCCO2 | 2 | . | . | 0 | . | .
Cc1ccc(C)c(N(C(=O)Cc2cccs2)C(C(=O)NC2CCCC2)c2ccc(C)o2)c1 (stereo not drawn) | 4 | 0.3 | 73* | -1 | -7 | 1.1
Cn1c(=O)c2c(nc(CN3CCN(c4ccc(F)cc4)CC3)n2Cc2ccccc2F)n(C)c1=O | . | 1.2 | -17 | . | -8 | 1.1
O=c1c2ccccc2nc(CSc2ncnc3nc[nH]c23)n1-c1cccc(C(F)(F)F)c1 | 8 | 0.9 | 6 | -11 | -13 | 1.1
SMILES | sEH act | CYP2C9 act | CYP2C9 inhib | sEH inhibitor | CYP2C19 inh | CYP2C19 act
CCC(C)NC(=O)C1CCN(S(=O)(=O)N2CCCC2)CC1 (stereo not drawn) | . | 1 | 0 | . | -5 | 1.1
O=C(NCCS(=O)CCNC(=O)C(F)(F)F)C(F)(F)F | 2 | 1.1 | -6 | -2 | -6 | 1.1
CCOC(=O)C1CCCN(C(=O)c2cc3ncc(Br)cn3n2)C1 (stereo not drawn) | 5 | 1 | -3 | -8 | 2 | 1
COc1ccccc1CN(C(=O)c1ccco1)C(C(=O)NC1CCCC1)c1ccncc1 (stereo not drawn) | 3 | 0.6 | 42 | -2 | 63* | 0.4
COc1ccccc1NS(=O)(=O)c1cc(Cl)ccc1OC | . | 0.5 | 48 | . | 97* | 0
CCOc1ccc(-c2nc(CSc3nncs3)cs2)cc1OC | 5 | 0.9 | 7 | -3 | 53* | 0.5
CCc1ccc(NC(=O)c2sccc2-n2cccc2)cc1 | 4 | 0.9 | 14 | -6 | 12 | 0.9
Cc1ccc(-c2nnc3sc(CCc4ccccc4)nn23)cc1 | -9 | 0.2 | 76* | 4 | 65* | 0.3
N#CC(c1ccc(Cl)cc1)c1ncc(C(F)(F)F)cc1Cl (stereo not drawn) | 7 | 0.6 | 36 | -4 | 94* | 0.1
CCN(CC)S(=O)(=O)c1ccc2[nH]cc(C(=O)NCCN3CCCCCC3)c(=O)c2c1 | -5 | 1 | -1 | 6 | -8 | 1.1
COc1cccc(NC(=O)CC2(CC(=O)O)CCCC2)c1 | 3 | 0.7 | 25 | -3 | 22 | 0.8
CC(C)C(OC(=O)CN1C(=O)COc2ccccc21)C(=O)NC1CCCC1 (stereo not drawn) | 12 | 0.8 | 24 | -12 | 18 | 0.8
C=CCn1c(NC(=O)c2ccc(C)cc2)c(C#N)sc1=N | -5 | 1.1 | -9 | 2 | -2 | 1
Cc1ccccc1Cn1c2ccccc2c2cn[nH]c(=O)c21 | 13 | 0.8 | 17 | -12 | 24 | 0.8
COc1ccc(CCNCc2csc3nc4ccccc4n23)cc1OC | 11 | 0.8 | 25 | -14 | 20 | 0.8
CC(=O)c1c(C)[nH]c(C(=O)CSc2nnc(-c3ccc(Cl)cc3)n2CC2CCCO2)c1C (stereo not drawn) | 12 | 0.9 | 11 | -12 | 9 | 0.9
COC(=O)c1c(F)c(F)c(NCCO)c(F)c1F | . | 1.1 | -7 | . | 2 | 1
O=C(C1COc2ccccc2O1)N1CCn2c(nc3ccccc32)C1 (stereo not drawn) | -3 | 0.8 | 23 | 2 | 85* | 0.2
COc1cc(/C=N/NC(=O)C(C)n2nnc3ccccc32)ccc1O (stereo not drawn) | -3 | 0.6 | 36 | 4 | 36 | 0.6
c1ccc(NC2=Nc3ccccc3CC2)cc1 | 10 | 0.8 | 18 | -16 | 68* | 0.3
COc1cccc(-c2nn(C)c3sc(C(=O)N4CCOCC4)cc23)c1 | 1 | 0.4 | 60* | -4 | 32 | 0.7
COC(=O)c1cccc(S(=O)(=O)N2CCOCC2)c1 | -6 | 0.9 | 7 | 8 | 4 | 1
CCOC(=O)c1cccnc1SC(CC)C(=O)NCc1ccco1 (stereo not drawn) | -7 | 0.3 | 70* | 10 | 68* | 0.3
COc1ccc(COn2c(=O)c(C)[n+]([O-])c3ccccc32)cc1OC | 17 | 0.3 | 74* | -20 | 52* | 0.5
COc1cccc(-c2nnn(CC(=O)Nc3cc(OC)c(NC(=O)c4ccco4)cc3OC)n2)c1 | 16 | 0.5 | 54* | -20 | 35 | 0.7
